In all, about 320,000 compounds went through this assay and about 160 (0.05%) were called active. Cut-off read from the data, not from the text of the source: active = inhibition above about 38%; inactive = the rest. The full list was thinned out, with actives kept by preference.
molecular target: Serine protease Rv3671c (Mycobacterium tuberculosis (strain ATCC 25618 / H37Rv)) (UniProt P9WHR9); test: inhibition of M. tuberculosis membrane protease Rv3671c – biochemical, fluorescence polarization, M. tuberculosis H37Rv, primary screen (AID 2606); conditions: at 5.96 µM; active compounds read high;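 note: extracellular domain of Rv3671c used as enzyme; 0% = enzyme with DMSO and 100% = no enzyme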
Sequence (P9WHR9 whole entry, looked up, the tested form may be a part): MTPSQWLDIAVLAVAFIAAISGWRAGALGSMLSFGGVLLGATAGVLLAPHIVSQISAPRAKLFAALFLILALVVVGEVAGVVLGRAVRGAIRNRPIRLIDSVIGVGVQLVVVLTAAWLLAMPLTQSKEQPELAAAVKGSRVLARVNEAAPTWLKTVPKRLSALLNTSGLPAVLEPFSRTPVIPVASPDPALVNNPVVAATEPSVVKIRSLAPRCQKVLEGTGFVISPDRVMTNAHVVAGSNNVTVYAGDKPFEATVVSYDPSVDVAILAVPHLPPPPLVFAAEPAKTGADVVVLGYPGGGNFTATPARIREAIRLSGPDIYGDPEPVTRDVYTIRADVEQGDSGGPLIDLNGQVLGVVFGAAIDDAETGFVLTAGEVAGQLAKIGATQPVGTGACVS

Row | SMILES | inhibition
1 | Cc1noc(C)c1NC(=O)Nc1ccc2c(c1)C(=O)N([C@H](C)CO)C[C@H](C)[C@@H](CN(C)C(=O)Nc1ccc(C(F)(F)F)cc1)O2 | 0.65% (inactive)
2 | Cc1cc(NC(=O)CN2C(=O)NC(CC(C)C)C2=O)no1 (configuration not stated) | 2.81% (inactive)
3 | CNC(=O)/C(C#N)=C/c1c(F)cccc1Cl | -0.68% (inactive)
4 | O=C(Nc1ccccc1C(=O)O)c1ccc(N2C(=O)C3CC=CCC3C2=O)cc1 (configuration not stated) | -4.79% (inactive)
5 | COCCN(Cc1nc(-c2ccc(C(F)(F)F)cc2)no1)C(C)C | -6.51% (inactive)
6 | CCCC(C)c1nnc(NC(=O)C2CC(=O)N(c3ccc(OCC)cc3)C2)s1 (configuration not stated) | 9.03% (inactive)
7 | OC(COCc1ccco1)CN1CCN(c2ccccc2)CC1 (configuration not stated) | 5.86% (inactive)
8 | CC(=O)c1ccc(N2CCN(S(=O)(=O)c3c(C)[nH]c(=O)[nH]c3=O)CC2)cc1 | 5.45% (inactive)
9 | CCOc1ccc(OCC)c(NC(=O)CN(C)S(=O)(=O)c2cccc3nsnc23)c1 | 4.81% (inactive)
10 | CCn1c(C)nc2cc(C(=O)NNS(=O)(=O)c3ccc(C)cc3C)ccc21 | -9.72% (inactive)
11 | Cc1ccc(N2CCN(c3ccc([N+](=O)[O-])cn3)CC2)c(C)c1 | -8.33% (inactive)
12 | NNC(=O)c1cnn(-c2ccccc2)c1C(F)(F)F | 2.2% (inactive)
13 | CN=C1C=C/C(=N/N=c2\ccn(O)cc2C)C=C1C | -17.4% (inactive)
14 | Fc1ccccc1CCNc1nnnn1-c1ccccc1 | -6.29% (inactive)
15 | COCCN(C(=O)CSCc1ccc(C)cc1)c1c(N)n(CC(C)C)c(=O)[nH]c1=O | 8.34% (inactive)
16 | COc1cccc(CNC(=O)Cn2c(=O)oc3cc(S(=O)(=O)N4CCCCC4)ccc32)c1 | -26.5% (inactive)
17 | O=C(COc1ccccc1Cl)N1CCCCCCC1 | -10.1% (inactive)
18 | C=C1C2C[C@H](O)C(C)(C)[C@@]2(O)[C@H](O)C[C@]23C[C@@](C)(O)[C@H](CC[C@H]12)[C@H]3O (some centres not stated) | 8.16% (inactive)
19 | CCN(CC)C(=O)CSc1nnc(-c2cnccn2)n1-c1ccc(C)cc1 | -10.7% (inactive)

Row | SMILES | inhibition
20 | CN=C(c1ccccc1)c1c(C)cccc1C | 10.9% (inactive)
21 | CCn1c(SCC(=O)Nc2ccc(Br)cc2)nc2sc3c(c2c1=O)CCN(C)C3 | -7.34% (inactive)
22 | O=c1[nH]c2ccccc2n2c(-c3ccccc3)nnc12 | -13% (inactive)
23 | Cc1ccc(-c2ccnc3nc(Sc4ncc(C(F)(F)F)cc4Cl)nn23)cc1 | -7.05% (inactive)
24 | Cc1cc(C(=O)OC(C)C(=O)NC2CCCCC2C)c(C)o1 (configuration not stated) | -0.91% (inactive)
25 | CN(Cc1ccccc1)C(=O)COC(=O)c1ccccc1Nc1ccccc1 | -5.06% (inactive)
26 | C[C@@H](C(=O)Nc1ccc2ccccc2c1)[C@@H]1C[C@@]1(C)[C@@H](NC(=O)c1cccnc1)c1ccccc1 | -17.9% (inactive)
27 | Nc1nc(-c2sc3nc4c(cc3c2N)CCCC4)nc(N2CCOCC2)n1 | -3.34% (inactive)
28 | CCc1nc2ccc(C(=O)N3CCN(c4cccc(Cl)c4)CC3)cc2nc1CC | 0.29% (inactive)
29 | CCCCNC(=O)C1(c2ccc(OC)cc2)CCOCC1 | 1.73% (inactive)
30 | CSc1ccc(C(=O)C2CCCN(C(=O)c3ccc(C)nc3)C2)cc1 (configuration not stated) | 1.04% (inactive)
31 | CC1CCCN(C(C(=O)Nc2ccc(C(C)C)cc2)c2ccc3c(c2)OCO3)C1 (configuration not stated) | 2.73% (inactive)
32 | COc1cccc(C2SCC(=O)N2c2cccc(C)c2)c1OC (configuration not stated) | 0.16% (inactive)
33 | CSCc1ccc(C(=O)Nc2cc(C)cc(C)c2)cc1 | 6.14% (inactive)
34 | CCC(=NC1CC(C)(C)NC(C)(C)C1)C1=C(O)CC(C)(C)CC1=O | -1.22% (inactive)
35 | CC(C)n1c(O)c(N=Nc2ccccn2)c2ccccc21 | 3.27% (inactive)
36 | O=C(CN1C(=O)NC2(CCCC2)C1=O)OCCOc1ccc(F)cc1 | 0.5% (inactive)
37 | C=CC(COCc1ccccc1)N(CC(=O)OC)S(=O)(=O)c1cc(Br)ccc1OC (configuration not stated) | 0.38% (inactive)
38 | CCOc1ncccc1C(=O)OCC(=O)c1c[nH]c2ccccc12 | 2.18% (inactive)

Row | SMILES | inhibition
39 | CC1CCC(CN2CCN=C2N(C)C)CC1 (configuration not stated) | -3.89% (inactive)
40 | C=CCOc1cccc(CNCc2cccnc2)c1 | 4.49% (inactive)
41 | CC1(c2ccccc2)NC(=O)N(CC(=O)N2CC(=O)Nc3ccccc32)C1=O (configuration not stated) | -3.96% (inactive)
42 | O=C(COC(=O)c1ccc(S(=O)(=O)N2CCc3ccccc3C2)cc1)NC(=O)NCc1ccco1 | -44.5% (inactive)
43 | CN(C)C(=O)N=NC(=O)N(C)C | -1.83% (inactive)
44 | O=C(c1ccccc1F)N1CCN(S(=O)(=O)c2ccc(Br)cc2)CC1 | -4.63% (inactive)
45 | C=C1CCC(N(O)c2cc(C)on2)C(=C)CCC2C1CC2(C)C (configuration not stated) | -8.68% (inactive)
46 | CCCN(CCC)S(=O)(=O)c1ccc(C(=O)NNC(=O)c2cc(OC)c(OC)c(OC)c2)cc1 | 2.22% (inactive)
47 | Cc1cc(O)ccc1NC1=CC(=O)CC(C)(C)C1 | -4.53% (inactive)
48 | CCc1cccc(NC(=O)CCCN2C(=O)C(c3ccccc3)Oc3cccnc32)c1 (configuration not stated) | -9.9% (inactive)
49 | CCC(C)CCN1CCN=C1N(C)C (configuration not stated) | -3.18% (inactive)
50 | C=CCn1c(=S)[nH]c2scc(-c3ccco3)c2c1=O | 6.27% (inactive)
51 | CCN(CC)c1ccc(C2C3CCCCC3(O)CCN2CC(=O)Nc2ccccc2)cc1 (configuration not stated) | 5.48% (inactive)
52 | O=S1(=O)CC(NCc2ccccc2)C(Nc2ccc(Cl)cc2)C1 (configuration not stated) | -2.48% (inactive)
53 | O=C1CN(C(=O)COc2c(Cl)cccc2Cl)c2ccccc2N1 | 0.62% (inactive)
54 | Cc1ccc(S(=O)(=O)N[C@@H](Cc2ccccc2)C(=O)N2CCC(C(=O)N[C@H](C(=O)O)C(C)O)CC2)cc1 (some centres not stated) | -3.25% (inactive)
55 | CCCCc1cc2c(s1)CCCC/C2=N/O | -4.78% (inactive)
56 | CCOc1ccc(S(=O)(=O)N2CCC(c3ccccc3)CC2)cc1C(=O)O | 2.59% (inactive)
57 | Cc1ccc(NC(=O)C2(N3CCC3=O)CCCCC2)cc1 | 3.63% (inactive)

— PubChem BioAssay AID2606 (The Scripps Research Institute Molecular Screening Center, 2010)
